Source: PubChem
Shown are actives, neighbours in structure and some others; about 2.5% of the full set was active somewhere.
POLI inh – blocks human DNA polymerase iota activity. Q9UNA4. Pol iota fluorescent replication assay, 10 min. Potency, µM (series often up to 115 µM), usual class: inhibitors. 390,000 tested, 1% active. AID 588590
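Fluorescent replication assay read twice, at 0 min and 10 min after adding 50 nM (final) substrate. Enzyme (10 nM) and compounds were first incubated 15 min at room temperature; enzyme-free buffer wells were negative controls.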
Pol kappa inh – DNA polymerase kappa (human) inhibition; Q9UBT6; purified Pol kappa, fluorescent DNA synthesis assay, 10 min; Potency, µM (top dose mostly 107 µM), usual class: inhibitors; 400,000 tested, 0.53% active; AID 588579
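Kinetic fluorescence screen: compound preincubated 15 min RT with 10 nM enzyme; 50 nM substrate (final) initiates; reads at 0/10 min.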
Pol eta inh – inhibitors of human DNA polymerase eta. Q9Y253. recombinant Pol eta, fluorescent DNA replication assay. Potency, µM (doses to about 114 µM), hits mostly inhibitors. 390,000 tested, 1.2% active. AID 588591
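Fluorescent replication assay: 50 nM final substrate added after a 15 min room-temperature compound preincubation with 10 nM enzyme. Signal taken at 0 min and again at 10 min.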
Pol beta inh-1 – inhibitors of human DNA polymerase beta | Potency, µM (series often up to 114 µM), hits mostly inhibitors | AID 485314 | P06746 | Pol beta primer extension/strand displacement, fluorescence kinetic | 340,000 tested, 1.3% active
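Homogeneous kinetic assay of primer extension and strand displacement by 10 nM Pol beta, preincubated 15 min at room temperature with compound before 50 nM substrate (final) was added. Read at 0 and 10 min; four-parameter Hill fit.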
WRN inhibitor – WRN helicase (human) inhibition; Potency, µM (titrated, usually from 114 µM), usual class: inhibitors; Q14191; 360,000 tested, 0.46% active; WRN helicase unwinding, fluorescent forked duplex, kinetic; note: nearly all actives have a fitted effect of over 55% in size
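Primary qHTS, 1536-well format. 20 nM WRN + compound, 15 min RT; start with 100 nM forked fluorophore/quencher duplex, 2 mM ATP (final); kinetic read ex 525/em 598 nm.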
L3MBTL1 block – inhibitors of human L3MBTL1. 230,000 tested, 0.66% active. Q9Y468. AlphaScreen L3MBTL1–H3K9me1 peptide binding. Potency, µM (highest dose often 57.1 µM), hits mostly inhibitors. AID 485360; note: nearly all actives have a fitted effect of over 60% in size
Target sequence (Q9Y468 whole entry, looked up): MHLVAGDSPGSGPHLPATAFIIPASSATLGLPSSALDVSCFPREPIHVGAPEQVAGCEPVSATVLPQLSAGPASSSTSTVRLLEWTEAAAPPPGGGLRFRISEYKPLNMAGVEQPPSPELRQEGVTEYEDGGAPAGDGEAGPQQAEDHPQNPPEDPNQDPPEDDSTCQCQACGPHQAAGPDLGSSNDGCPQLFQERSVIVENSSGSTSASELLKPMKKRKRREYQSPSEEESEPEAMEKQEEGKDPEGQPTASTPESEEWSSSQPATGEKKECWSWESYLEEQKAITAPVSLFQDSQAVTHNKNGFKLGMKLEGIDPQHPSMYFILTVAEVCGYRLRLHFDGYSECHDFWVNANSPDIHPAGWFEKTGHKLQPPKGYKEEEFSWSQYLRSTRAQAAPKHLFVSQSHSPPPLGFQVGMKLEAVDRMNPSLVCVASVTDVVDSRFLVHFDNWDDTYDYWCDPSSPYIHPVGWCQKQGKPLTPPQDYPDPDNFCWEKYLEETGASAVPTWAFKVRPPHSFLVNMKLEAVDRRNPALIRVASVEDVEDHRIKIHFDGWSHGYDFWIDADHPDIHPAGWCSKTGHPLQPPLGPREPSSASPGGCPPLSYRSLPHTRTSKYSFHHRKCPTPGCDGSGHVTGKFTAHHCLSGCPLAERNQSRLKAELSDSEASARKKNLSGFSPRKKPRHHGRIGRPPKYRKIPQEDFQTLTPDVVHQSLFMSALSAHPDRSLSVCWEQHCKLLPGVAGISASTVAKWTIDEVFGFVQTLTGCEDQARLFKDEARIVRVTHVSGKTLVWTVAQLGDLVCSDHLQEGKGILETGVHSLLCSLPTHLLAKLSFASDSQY
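Read-out is AlphaScreen signal from streptavidin donor and nickel chelate acceptor beads (10 ug/mL final each) bridging L3MBTL1 (50 nM) and biotinylated K9-monomethylated H3(1-15) peptide (75 nM), after 30 min compound exposure at room temperature.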
Pol beta inh-2 – Inhibitors of human DNA polymerase beta, hit validation. shares compounds with Pol beta inh-1. Pol beta primer extension/strand displacement, fluorescence kinetic. Potency, µM, hits mostly inhibitors. 250 tested, 87% active. AID 540280; calls by dose curve
Klenow inh – Klenow polymerase inhibition, pol beta selectivity check | 250 tested, under 10 active | shares compounds with Pol beta inh-1 | Klenow exo- polymerase counter-screen, fluorescent DNA substrate | activity change, negative = inhibition, % at 57.1 µM | AID 540300
HIV RT inh – counter-screen for DNA polymerase beta inhibitors: HIV-1 RT inhibition | shares compounds with Pol beta inh-1 | HIV-1 RT polymerase activity, counter-screen | activity % (negative = inhibition, positive = activation), % at 57.1 µM | 250 tested, under 10 active | AID 540301
POLB inh gel – DNA polymerase beta inhibition, radiolabeled validation. shares compounds with Pol beta inh-1. radiolabeled primer extension gel assay, phosphorimager. inhibition, % at 10 µM. 110 tested, 91% active;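 active = inhibition at 10 µM of 30% or more; inconclusive = no clear call, values can overlap the other calls; inactive = inhibition at 10 µM under 30%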
Of the large screens only hits and unclear results are named; the others gave an inactive call (follow-up assays come after a bar, where shown). Unless noted, calls come from the whole dose curve; as a rule, active = well fitted curve in the direction sought with a large enough effect; inconclusive = small, poorly fitted or top-dose-only effect, or another doubt; inactive = no such curve, though single readings can be large; an effect the other way counts as inactive or inconclusive.

Cc1ccc2c(=O)cc(C(=O)NCc3ccccc3)oc2c1	POLI inh inconclusive, Pol beta inh-1 inconclusive (no result: WRN inhibitor, L3MBTL1 block)
CC(C)c1ccc(NC(=O)c2cccc3c2C(=O)N(C2CCCCC2)C3)cc1	none (no result: Pol eta inh, WRN inhibitor, L3MBTL1 block)
O=[N+]([O-])c1cc(CN2CCCC2)c2cccnc2c1O	POLI inh inconclusive, Pol kappa inh inconclusive, Pol eta inh 3.16µM, Pol beta inh-1 1.78µM, WRN inhibitor inconclusive, L3MBTL1 block 3.98µM | Pol beta inh-2 2.82 | Klenow inh inactive | HIV RT inh inactive
CCOc1ccc(-n2c(C)c(C(C)=O)c3cc(O)ccc32)cc1	none (no result: L3MBTL1 block)
COc1cc(O)c(C(CC(=O)N2CCCCC2)c2ccc3c(c2)OCO3)c(OC)c1 (stereo not given)	none (no result: L3MBTL1 block)
NC(=S)NC1CC2CC1C1C=CCC21 (stereo not given)	Pol beta inh-1 inconclusive
Cc1cc(C)nc(SCC(=O)c2ccc(O)c(O)c2)n1	POLI inh inconclusive, Pol kappa inh inconclusive, Pol eta inh 15.8µM, Pol beta inh-1 4.47µM (no result: L3MBTL1 block) | Pol beta inh-2 31.6 | Klenow inh inactive | HIV RT inh inactive | POLB inh gel 42.0
O=C1C(=Cc2cccn2-c2ccccc2)C(=O)c2ccccc21	Pol eta inh inconclusive
Clc1ccc(OCc2nn3c(-c4ccco4)nnc3s2)c(Cl)c1	Pol eta inh inconclusive, Pol beta inh-1 7.94µM (no result: L3MBTL1 block) | Pol beta inh-2 25.1 | Klenow inh inactive | HIV RT inh inactive | POLB inh gel inconclusive
CCOC(=O)c1sc2nc3c(SCCC(=O)O)cc(C(=O)c4cc(OC)ccc4O)cn3c(=O)c2c1C	POLI inh inconclusive, Pol eta inh 11.2µM, Pol beta inh-1 2.82µM, L3MBTL1 block inconclusive | Pol beta inh-2 6.31 | Klenow inh inactive | HIV RT inh inactive
Cc1ccc(OCc2nn3c(-c4ccco4)nnc3s2)cc1	none
Cc1ccc(-n2nnc3c(=O)n(CC(=O)NCc4ccccc4)cnc32)cc1	Pol beta inh-1 10µM | Pol beta inh-2 inconclusive | Klenow inh inactive | HIV RT inh inactive | POLB inh gel 49.7
Nc1c(C(=O)NCC2CCCO2)sc2nc3c(c(-c4ccco4)c12)CC/C3=C\c1ccco1 (stereo not given)	POLI inh 0.794µM, Pol kappa inh 0.708µM, Pol eta inh 0.708µM, Pol beta inh-1 2.82µM, WRN inhibitor 2.82µM, L3MBTL1 block 3.16µM | Pol beta inh-2 11.2 | Klenow inh inactive | HIV RT inh inactive
Cn1c(SCC(=O)Nc2ccc3c(c2)oc2ccccc23)nnc1-c1ccccc1	POLI inh inconclusive, Pol beta inh-1 2.24µM (no result: L3MBTL1 block) | Pol beta inh-2 inconclusive | Klenow inh inactive | HIV RT inh inactive | POLB inh gel inactive
Cc1cc(=O)[nH]c(SCC(=O)c2ccc(O)c(O)c2)n1	POLI inh 50.1µM, Pol kappa inh inconclusive, Pol eta inh 17.8µM, Pol beta inh-1 11.2µM, L3MBTL1 block inconclusive | Pol beta inh-2 28.2 | Klenow inh inactive | HIV RT inh inconclusive | POLB inh gel inactive
O=C(O)c1ccc2c(c1)C(=O)N(c1cccc(-c3nc4ccccc4s3)c1)C2=O	Pol beta inh-1 17.8µM | Pol beta inh-2 14.1 | Klenow inh inactive | HIV RT inh inactive
COc1ccc(-c2nn(C)c3sc(C(=O)NCc4ccco4)cc23)cc1OC	POLI inh inconclusive, Pol eta inh inconclusive, Pol beta inh-1 12.6µM (no result: L3MBTL1 block) | Pol beta inh-2 14.1 | Klenow inh inactive | HIV RT inh inactive
O=C(CSc1nc(-c2ccccc2)nc2cc(=O)[nH]n12)Nc1ccccc1	POLI inh inconclusive, Pol beta inh-1 inconclusive (no result: WRN inhibitor, L3MBTL1 block)
